According to PubChem BioAssay AID904 (National Center for Advancing Translational Sciences (NCATS), 2007):
Screen size: about 55,000 compounds; about 530 (0.96%) were called active. Where a call stands in place of a potency, no number is given. Inconclusive results (about 7%) are left out. The call rests on the fitted dose curve; in most records, active means well fitted cell-killing curve with a large enough effect; inconclusive means small, poorly fitted or top-dose-only effect; inactive means no such curve, though single readings can be large or run the other way. The full list was thinned out, with actives kept by preference.

Assay: qHTS Screen for Compounds that Selectively Target Cancer Cells with p53 Mutations: Cytotoxicity of p53 Null Cells at the Nonpermissive Temperature; further: nearly all actives have a fitted effect of over 50% in size
Conditions: H1299 p53-null (neo) cells, 39C, ATPlite viability, 24 h; series mostly up to 46.1 µM
Description: NIH Chemical Genomics Center [NCGC] NIH Molecular Libraries Screening Centers Network [MLSCN] MLSCN Grant: 1 X01 MH079844-01 Assay Submitter (PI): Dr. SUN, YI, University of Michigan NCGC Assay Overview: Synthetic Lethal Screen for Compounds to Kill Cancer Cells with p53 Mutation. Tumor suppressor gene p53 serves as a major cellular barrier against tumorigenesis. […] The goal of this screening is to identify small molecule probes that selectively kill cancer cells with mutations in p53. This screening was carried out using two lines of H1299 lung cancer cells. The H1299-p53 A138V line express a temperature sensitive p53 mutant (p53ts) in which the mutant p53 protein (A138V) is in the mutant confirmation when grown at 39C (the nonpermissive temperature) and in the wild type conformation when grown at 32C (the permissive temperature). A H1299-neo line (p53 null) grown at both 39C and 32C were used as counter-screens to filter out false positive associated with temperature shifting. The small molecular compounds that selectively target mutant p53-containing cancer cells were selected as candidate probes for further study. A cytotoxicity assay based on the measurement of ATP contents in cells was used in this screen. Concentration-responses of all the compounds in the library collection were determined in qHTS using the cell lines and temperature conditions as above.
NCGC Assay Protocol Summary: Both the H1299-p53A138V and H1299-neo cell lines were provided by Dr.Yi Sun, a PI at the University Michigan. The cells were maintained and cultured at 37C. The resuspended frozen cells were used to plate the cells in the 1536-well assay plates at a density of 600 cells per well in 5 ul medium. The assay plates with the cells were incubated at 37C for 16 to 30 hours before the experiments. The library compounds in DMSO solution were added to the cells in assay plates and incubated 24 hours at 39C (for mutant p53 conformation) or 32C (for normal p53 conformation as control). An ATP_lite assay kit (PerkinElmer) was used to determine the cell viability. Tomaxifen (100uM) was used as the positive control for cell killing. Data were normalized to the controls for basal activity (DMSO only) and 100% killing (100uM tamoxifen). AC50 values were determined from concentration-response data modeled with the standard Hill equation. P53 assay protocol: 1. Reagent; 5 uL H1299-p53A138V or H1299-neo cell cells/well 2. Time; overnight; 37C incubation 3. Compounds; 23 nL; 5.9 nM to 46 uM 4. Controls; 23 nL; Tamoxifen 100 uM 5. Time; 24 hr; 39C incubation 6. Reagent; 3 uL; ATP_Lite reagent 7. Time; 20 min; Room Temperature 8. Detection; Luminescence; Viewlux plate reader Keywords: p53, synthetic lethal, cancer, cell viability, cytotoxicity, H1299 cell line, luminescence, MLSMR, MLSCN, NIH Roadmap, qHTS, NCGC
Potency means the concentration at half of the fitted maximal effect.

Row | SMILES | Potency
1 | CN(C)c1cccc(C(=O)Nc2nc3ccc(S(=O)(=O)NC(C)(C)C)cc3s2)c1 | inactive
2 | CCOc1ccc(C(NC(=O)c2cc(OC)c(OC)c(OC)c2)c2cc(Cl)c3cccnc3c2O)cc1 (stereo not given) | 3.55 µM (active)
3 | COC(=O)COc1cc(C)cc2oc(=O)c3c(c12)CCCC3 | inactive
4 | Cc1ccc(-n2c(/C=C/c3cccc(C(F)(F)F)c3)nc3ccccc3c2=O)cc1 | inactive
5 | O=C(Nc1ccc(Cl)cc1C(=O)c1ccccc1)c1cc(Cl)cc(Cl)c1 | inactive
